Measurements as given in the supplement of paper PMC8047044.
“And” between values parts separate entries of the source, which are not always exact repeats. Identical values can stand only once.

test system: Neuro-2a; experiment: neurite formation score, plate-normalized to DMSO control mean 5.04 (score (0-8 scale)); higher = more or longer neurites; conditions: 1 µM
Description: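 Neuro-2a mouse neuroblastoma cells in PLL-coated 96-well plates were pre-treated for 1 h in DMEM(+) with each kinase inhibitor at 1 µM, then switched to serum-free DMEM(-) with inhibitor to induce neurite outgrowth and fixed about 2-3 h later. Three blinded observers scored neurite formation from 0 (no neurites) to 8 (long neurites on almost all cells).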

Q: How did the neurite formation score turn out when `C=CC(=O)N1CCC[C@@H](n2nc(-c3ccc(Oc4ccccc4)cc3)c3c(N)ncnc32)C1` was run?
A: 3.24

Q: `Cc1ccc2nc(NCCN)c3ncc(C)n3c2c1` was tested. Which neurite formation score did it give?
A: 4.47 and 4.14

Q: For `CO[C@H]1C[C@@H]2CC[C@@H](C)[C@@](O)(O2)C(=O)C(=O)N2CCCC[C@H]2C(=O)O[C@H]([C@H](C)C[C@@H]2CC[C@@H](OC(=O)C(C)(CO)CO)[C@H](OC)C2)CC(=O)[C@H](C)/C=C(\C)[C@@H](O)[C@@H](OC)C(=O)[C@H](C)C[C@H](C)/C=C/C=C/C=C/1C` [Temsirolimus], which neurite formation score is on record?
A: 4.24

Q: Which neurite formation score does the source give for `CSc1cccc(Nc2ncc3cc(-c4c(Cl)cccc4Cl)c(=O)n(C)c3n2)c1` here?
A: 0.626

Q: Which neurite formation score does the source give for `CCS(=O)(=O)c1cccc(-c2cc(C(=O)NC3CCN(C)CC3)c(C)c3[nH]c4ncc(C)cc4c23)c1` here?
A: 2.69

Q: With `COc1cc2ncnc(Nc3cccc(Cl)c3)c2cc1OC` as the compound, how does the neurite formation score read?
A: 3.57

Q: Which neurite formation score does the source give for `c1cc(-c2cnn3cc(-c4ccc(N5CCNCC5)cc4)cnc23)c2cccnc2c1` here?
A: 4.88

Q: `O=c1cc(-c2cccc3c2Sc2ccccc2S3)oc(N2CCOCC2)c1` was tested. Which neurite formation score did it give?
A: 3.69

Q: For `Cc1cnc(Nc2ccc(F)cc2Cl)nc1-c1c[nH]c(C(=O)N[C@H](CO)c2cccc(Cl)c2)c1`, which neurite formation score is on record?
A: 3.69

Q: For `O=C(c1ccc(/C=C/c2n[nH]c3ccccc23)cc1)N1CCNCC1`, which neurite formation score is on record?
A: 6.02

Q: How did the neurite formation score turn out when `CC(C)NC[C@@H](C(=O)N1CCN(c2ncnc3c2[C@H](C)C[C@H]3O)CC1)c1ccc(Cl)cc1` was run?
A: 4.24

Q: Which neurite formation score does the source give for `COc1ccc(Cl)cc1NC(=O)Nc1cc(C)nc2ccccc12` here?
A: 3.91

Q: How did the neurite formation score turn out when `CN1CCN(S(=O)(=O)c2ccc(-c3cnc(N)c(C(=O)Nc4cccnc4)n3)cc2)CC1` was run?
A: 2.88

Q: `COc1cc2nccc(Oc3ccc(NC(=O)C4(C(=O)Nc5ccc(F)cc5)CC4)cc3)c2cc1OC` was tested. Which neurite formation score did it give?
A: 3.57

Q: How did the neurite formation score turn out when `COc1ncc(-c2ccc3nccc(-c4ccnnc4)c3c2)cc1NS(=O)(=O)c1ccc(F)cc1F` was run?
A: 2.63

Q: How did the neurite formation score turn out when `COc1cccc(-c2cc(=O)c3ccccc3o2)c1N` was run?
A: 3.57

Q: Which neurite formation score does the source give for `COc1cc2c(Oc3ccc4[nH]c(C)cc4c3F)ncnc2cc1OCCCN1CCCC1` [Cediranib (AZD217)] here?
A: 3.91

Q: `Nc1cc(N)c(N)cc1N` [FAK Inhibitor 14] was tested. Which neurite formation score did it give?
A: 4.54

Q: For `FC(F)c1nc2ccccc2n1-c1nc(N2CCOCC2)nc(N2CCOCC2)n1`, which neurite formation score is on record?
A: 4.24

Q: With `CCOc1cc(C(=O)N2CCC(N3CCN(C)CC3)CC2)ccc1Nc1ncc2c(n1)N(C1CCCC1)c1ccccc1C(=O)N2C` as the compound, how does the neurite formation score read?
A: 4.02

Q: For `NC(=O)c1ccc(-c2nc(-c3ccc4c(c3)OCCO4)c(-c3ccccn3)[nH]2)cc1`, which neurite formation score is on record?
A: 4.36

Q: How did the neurite formation score turn out when `O=C(O)c1ccc(Nc2ncc3c(n2)-c2ccc(Cl)cc2C(c2c(F)cccc2F)=NC3)cc1` was run?
A: 3.47

Q: With `CNC(=O)c1ccc(C)c(-n2c(C)cc(OCc3ccc(F)cc3F)c(Br)c2=O)c1` as the compound, how does the neurite formation score read?
A: 3.57

Q: Which neurite formation score does the source give for `O=C1NC(=O)[C@@H](c2cn3c4c(cccc24)CCC3)[C@@H]1c1c[nH]c2ccccc12` [Tivantinib (ARQ 197)] here?
A: 0.236

Q: With `N#Cc1c(O)c2c(-c3ccc(-c4ccccc4O)cc3)csc2[nH]c1=O` as the compound, how does the neurite formation score read?
A: 5.69

Q: How did the neurite formation score turn out when `O=C1Nc2ccc(I)cc2/C1=C/c1cc(Br)c(O)c(Br)c1` was run?
A: 3.29

Q: `Cc1cc(CS(=O)(=O)c2ccccc2)cc(OCc2ccc(CN3CCC[C@@H]3CO)cc2)c1` was tested. Which neurite formation score did it give?
A: 4.69

Q: How did the neurite formation score turn out when `CC(C)[C@H](CO)Nc1nc(Nc2cccc(Cl)c2)c2ncn(C(C)C)c2n1` [Purvalanol A] was run?
A: 3.54

Q: Which neurite formation score does the source give for `COc1nccc(-c2c(-c3ccc(F)cc3)ncn2C2CCC(O)CC2)n1` (configuration not stated) here?
A: 5.36

Q: How did the neurite formation score turn out when `CCn1nnc2c(N3CCOCC3)nc(-c3ccc(NC(=O)Nc4ccc(C(=O)N5CCN(C)CC5)cc4)cc3)nc21` was run?
A: 3.14

Q: With `COc1cc2c(N3CCN(C(=O)Nc4ccc(OC(C)C)cc4)CC3)ncnc2cc1OCCCN1CCCCC1` [Tandutinib (MLN518)] as the compound, how does the neurite formation score read?
A: 5.29

Q: For `Nc1ncnc2n[nH]c(Nc3ccc(F)cc3)c12`, which neurite formation score is on record?
A: 4.88

Q: For `O=C(NOC[C@H](O)CO)c1ccc(F)c(F)c1Nc1ccc(I)cc1F`, which neurite formation score is on record?
A: 4.91

Q: How did the neurite formation score turn out when `CN1CCC(COc2cnc(-c3cccc(Cn4nc(-c5cccc(C#N)c5)ccc4=O)c3)nc2)CC1` was run?
A: 3.69

Q: Which neurite formation score does the source give for `CO[C@@H](C(=O)N1Cc2[nH]nc(NC(=O)c3ccc(N4CCN(C)CC4)cc3)c2C1)c1ccccc1` here?
A: 3.69

Q: `CNC(=O)c1cccc(-c2ccc3c(N4CCOC[C@@H]4C)nc(N4CCOC[C@@H]4C)nc3n2)c1` was tested. Which neurite formation score did it give?
A: 4.29

Q: `CNC(=O)c1cc(Oc2ccc(NC(=O)Nc3ccc(Cl)c(C(F)(F)F)c3)c(F)c2)ccn1` [Regorafenib monohydrate] was tested. Which neurite formation score did it give?
A: 4.69
